# This is a sample that favours compounds with a hit; in the whole collection about 4.6% have one here.
# D1 ag – activates the human D1 dopamine receptor. P21728. 360,000 compounds, 1% hits. HEK293 T-REx D1 cells, calcium flux, agonist mode. activation, % at 2 µM; also: 0% is about no effect
# Target sequence (P21728 whole entry, looked up): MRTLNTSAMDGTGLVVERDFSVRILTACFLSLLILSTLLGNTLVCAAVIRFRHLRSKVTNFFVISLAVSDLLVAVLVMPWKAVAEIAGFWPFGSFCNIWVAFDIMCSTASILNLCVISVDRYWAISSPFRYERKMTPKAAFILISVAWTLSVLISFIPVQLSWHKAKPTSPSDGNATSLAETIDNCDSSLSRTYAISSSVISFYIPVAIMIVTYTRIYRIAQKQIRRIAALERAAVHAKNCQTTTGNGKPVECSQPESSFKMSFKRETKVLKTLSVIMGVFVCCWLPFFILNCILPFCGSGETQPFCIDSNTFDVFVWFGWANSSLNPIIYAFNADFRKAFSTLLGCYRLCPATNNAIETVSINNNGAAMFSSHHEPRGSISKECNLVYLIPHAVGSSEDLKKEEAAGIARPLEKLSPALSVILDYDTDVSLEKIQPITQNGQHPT
#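 Agonism was scored from calcium flux recorded over 180 s (1 read/s) after pintool compound addition, following a 10-cycle baseline. Cells were inducible force-coupled HEK293 TREx D1, plated overnight at 30 C and loaded with no-wash calcium dye.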
# D1 potentiator – potentiators of human D1 dopamine receptor; P21728; HEK293 TREx D1 cells, calcium flux, dopamine EC20 potentiation; potentiation, % at 10 µM; 360,000 compounds, 0.036% hits; in the data active = potentiation above about 30%; also: 0% is about no effect
# D1 antagonist – human D1 dopamine receptor antagonism. P21728. HEK293 TREx D1 cells, calcium flux, dopamine EC80; hits give low values. activity change, negative = inhibition, % at 10 µM. 360,000 compounds, 3.2% hits. AID 504652; in the data active = activity change below about -30%; also: % is scaled to controls: 0 for no effect and ±100 for the full control effect
#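 Allosteric or orthosteric antagonism assessed as attenuation of the calcium response to EC80 dopamine, added 180 s after compound, in induced HEK293 Trex D1 cells loaded with no-wash calcium dye.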
# TRHR ag – agonists of human TRH receptor; P34981; TRHR cells, calcium flux fluo-8, FDSS agonist mode; activation, % at 2 µM; 360,000 compounds, 0.18% hits; AID 493084; also: 0% is about no effect
#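 In this calcium-flux screen, cells bearing human TRHR are dye-loaded with fluo-8, baselined for 10 cycles, then exposed to library compounds; positive kinetic calcium responses during the agonist phase mark hits, with TRH as control.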
# TRHR enhancer – TRH receptor (human) allosteric enhancement; P34981; TRHR cells, fluo-8 calcium fluorescence, EC20 TRH enhancement; enhancement, % at 2 µM; 360,000 compounds, 0.66% hits; in the data active = enhancement above about 30%; also: 0% is about no effect
#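 Enhancer read-out: after compound pinning and an initial kinetic agonist-mode read, an EC20 of TRH (10 nM final) was injected and fluo-8 calcium signal (Ex 480/Em 530) followed at 1 s/cycle for 100 cycles in TRHR-expressing cells.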
# * marks the source's active call; other numbers are inactive results; . = no result shown. Rule as the data show it, unless noted: active = activation above about 30%; inactive = the rest.
SMILES,D1 ag,D1 potentiator,D1 antagonist,TRHR ag,TRHR enhancer
Cc1ccc(-c2[nH]c3c(c2-c2c(-n4cccc4)n(C)c(=O)[nH]c2=O)c(=O)[nH]c(=O)n3C)cc1,0,1,-1,0,-3
NNC(=O)c1sccc1OCc1ccc(F)cc1,5,-8,15,0,-12
Cc1cc(C)cc(NC(=O)CN2C(=O)c3ccccc3Sc3ccc(C(=O)N4CCOCC4)cc32)c1,0,-4,19,0,12
CC(C)(C)NC(=O)C(c1c[nH]c2ccccc12)N(C(=O)Cn1nnc(-c2ccc(Cl)cc2)n1)c1ccccc1F (stereo unspecified),5,50*,-7,0,-3
N#CC(C#N)=C1C=C2C=C(N3CCCCCC3)CCC2CC1 (stereo unspecified),383*,-16,-68*,205*,-15
COC(=O)c1ccccc1NC(=O)N1CCC(N2CCN(Cc3ccc(F)cc3)C(=O)C2=O)CC1,-1,-1,-39*,0,0
S=C(NCc1ccc(Cl)cc1Cl)NC1CCCCC1,30*,-8,-33*,2,-11
CC(=O)c1cc(F)c(N2CCN(c3ccc([N+](=O)[O-])cc3F)CC2)cc1C,6,-5,-15,0,9
COc1ccc(S(=O)(=O)Nc2ccc3oc4ncccc4c(=O)c3c2)cc1OC,1,-4,-15,0,-13
OCCn1c(-c2ccc(F)cc2)csc1=Nc1ccccc1,6,-8,-31*,0,1
Cc1cccc(C)c1NC(=O)C1CC(=O)N(C(C)C)C1 (stereo unspecified),0,1,10,0,-1
O=C(Nc1ccccc1N1CCOCC1)c1cc(Br)c(Br)s1,3,3,-31*,0,-1
Cc1ccc(CCNC(=O)C2CC(c3cccc(F)c3)=NO2)cc1 (stereo unspecified),3,4,-62*,-1,0
CCn1cc(S(=O)(=O)CC(=O)Nc2ccc3c(c2)OCO3)c2ccccc21,0,-1,9,-2,-1
CCCOC(=O)c1ccc2c(c1)C(=O)N(c1ccccc1)C2=O,7,-4,-35*,0,5
COc1ccc(NC(=O)CC(=O)Nc2ccc(OC)cc2OC)c(OC)c1,4,-6,-89*,1,5
CN(Cc1nc(Cc2ccccc2F)no1)CC1(N2CCOCC2)CCCCC1,1,-7,0,1,1
COc1ccc(NC(=O)CN2C(=O)c3cccnc3Sc3ccccc32)cc1OC,1,-4,11,-1,-8
Cc1ccc(NC(=O)C2CCN(C(=O)c3ccccc3C)CC2)cc1,0,0,-44*,0,4
CC(=O)c1c(C)[nH]c(C(=O)Nc2nc(-c3ccc(-c4ccccc4)cc3)cs2)c1C,5,-5,-11,0,-1
O=C(c1cccc2ccccc12)C1CCCN(C(=O)CCN2CCCO2)C1 (stereo unspecified),6,-8,-8,-1,38*
Cc1cc(OCCCC(=O)N2CCCCC2)cc(C)c1Cl,2,-2,-1,-1,-1
COc1cc(/C=C(\C#N)c2nc3ccccc3s2)ccc1OCC(=O)Nc1ccccc1,15,-17,-6,3,0
Cc1ccccc1-c1nc(CS(=O)(=O)CC(=O)N2CCOCC2)c(C)o1,7,-3,3,0,10
COc1ccc(CCNC(=O)C(=O)NCC2OCCN2S(=O)(=O)c2ccc(Cl)cc2)cc1 (stereo unspecified),9,-11,-24,0,2
SMILES,D1 ag,D1 potentiator,D1 antagonist,TRHR ag,TRHR enhancer
Cn1c(=O)n(CC#N)c2ccccc21,3,-3,5,0,1
CCOc1cc(N2CCOCC2)c(OCC)cc1NC(=O)CCC1CCCC1,2,-6,-31*,0,-3
CC(C)N=C(NC#N)SCc1ccccc1,2,-4,-47*,-1,-3
CCOc1ccc(CNC(=O)Cn2ccc3cc(S(=O)(=O)N4CCCCC4)ccc32)cc1,1,-1,-35*,0,5
O=C(CNCCO)N1N=C(c2cccs2)CC1c1cccs1 (stereo unspecified),3,5,-5,0,-1
Cc1ccc(NC(=S)NCc2ccccc2)cc1[N+](=O)[O-],23,-8,-21,1,-6
Cc1ccc(O)c(C=Nc2cc(C)ccc2O)c1,4,-4,-35*,0,3
COC(=O)c1sc(S(=O)(=O)N2CCCCC2C)c(C(=O)OC)c1C (stereo unspecified),1,-1,-59*,-1,20
CC(=O)NC1(c2cccc(F)c2)CCN(CC(=O)NC2CCCCC2)CC1,1,1,7,0,1
CC(=O)Nc1cccc(N2C(=O)CCC2=O)c1,1,3,-2,0,0
CCOc1ccc(Cn2nnc(C(=O)NCCc3ccc(Cl)cc3)c2N)cc1,1,.,-37*,0,-3
NC(=O)[C@H]1CC2(CC(c3cccc(NC(=O)COc4ccc(Cl)cc4)c3)=NO2)CN1C(=O)c1ccccc1C(=O)c1ccccc1 (stereo partly specified),11,-3,29,1,-6
COc1ccccc1NC(=O)Cn1c(=O)c(CNc2ccccc2)cc2cc(OC)c(OC)cc21,69*,-2,2,-1,3
COc1ccc(C2=CSC3=NCCN23)cc1,0,0,6,1,5
CC1CCN(Cc2nnnn2-c2ccc(Cl)cc2)CC1,0,-9,21,-1,-1
Cc1nc2ccc([N+](=O)[O-])cc2c(=O)n1Cc1ccc([N+](=O)[O-])cc1,5,-6,-62*,0,-20
COc1ccc(C2C(C(C)=O)=C(C)N=c3s/c(=C\c4cc(C)n(C)c4C)c(=O)n32)c(OC)c1 (stereo unspecified),121*,-7,-13,53*,10
CCc1nc2ccc(C(=O)NCCCN3CCN(c4ccccc4F)CC3)cc2nc1CC,2,-8,-32*,-1,2
Cc1ccc(-c2nc(S(=O)(=O)c3ccc(Cl)cc3)c(N3CCCCC3)o2)cc1,-1,0,7,-1,5
O=C(N/N=C/c1cc(Br)ccc1O)c1ccccc1Cl,2,-5,-42*,0,6
